# TRPML1 ag: activates the human TRPML1 channel; TRPML1-expressing cells, Ca2+ dye fluorescence, FDSS; activation, % (concentration not given with the values); AID 624414; Q9GZU1; 0.12% of 410,000 active; in the data active = activation above about 50%; inconclusive = mostly about 30% to 49%; note: 0% is about no effect
#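 Agonist activity was taken from a 110 s kinetic Ca2+ dye read on the FDSS after pinning compounds onto TRPML1-DL cells. The cells were seeded at 1,500/well with Tet inducer, incubated about 16 h, then dye-loaded at room temperature.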
# TRHR agonist-1: TRH receptor (human) agonism | P34981 | TRHR cells, calcium flux fluo-8, FDSS agonist mode | activation, % at 2 µM | 0.18% of 360,000 active | AID 493084; in the data active = activation above about 30%; note: 0% is about no effect
#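 Agonist-mode FDSS calcium read (Ex 480/Em 530, 1 s cycles) in 1536-well TRHR cells with fluo-8 dye, after 10-cycle baseline and 23 nL compound addition; TRH at EC20 (10 nM final) added afterwards for the enhancer phase.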
# PTHR1 ag: activates the human parathyroid hormone receptor PTHR1; Q03431; HEK293 GP2 PTHR1 cells, GloSensor cAMP luminescence, 1 h; Potency, µM (titrated, usually from 115 µM), for the others: at the top dose activation, actives largely listed as activators; 0.075% of 410,000 active; AID 743266; note: potency is the fitted concentration of half-maximal effect; nearly all actives have a fitted effect of over 55% in size
# Target sequence (Q03431 whole entry, looked up): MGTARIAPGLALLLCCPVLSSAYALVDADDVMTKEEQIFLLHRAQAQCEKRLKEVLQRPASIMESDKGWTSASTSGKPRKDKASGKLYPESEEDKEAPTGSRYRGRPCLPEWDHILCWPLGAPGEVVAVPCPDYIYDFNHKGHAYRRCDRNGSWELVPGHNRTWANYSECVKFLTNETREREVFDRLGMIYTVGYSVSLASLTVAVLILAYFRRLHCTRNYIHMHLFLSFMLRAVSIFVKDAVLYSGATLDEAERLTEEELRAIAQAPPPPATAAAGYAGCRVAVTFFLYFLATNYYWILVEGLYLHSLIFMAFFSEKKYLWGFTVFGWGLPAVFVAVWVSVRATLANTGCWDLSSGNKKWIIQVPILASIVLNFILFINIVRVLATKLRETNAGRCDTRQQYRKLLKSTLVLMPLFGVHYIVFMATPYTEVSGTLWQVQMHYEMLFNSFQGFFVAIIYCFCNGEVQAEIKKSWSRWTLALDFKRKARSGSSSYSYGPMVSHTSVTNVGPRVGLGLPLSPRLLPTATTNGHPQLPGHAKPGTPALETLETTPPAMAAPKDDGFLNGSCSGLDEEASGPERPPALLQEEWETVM
#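 HEK-293-derived GP2 cells expressing PTHR1 and a GloSensor cAMP reporter, 3,000/well, plated overnight, given luciferin plus IBMX (each 0.5 mM as added) for 1 h at 37 °C, then compound for 1 h at 37 °C. Luminescence was read after 15 min at room temperature.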
# GLP1R cytotox: cytotoxic in the GLP-1 receptor inverse agonist counter-screen; HEK293 cAMP-luciferase reporter cells, luminescence, 24 h; Potency, µM (titrated, usually from 38.3 µM), for inactives: at the highest dose activity change, negative = inhibition, most hits filed as inhibitors; 0.13% of 410,000 active;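 note: loss of luciferase light is scored as toxicity; potency is the fitted concentration of half-maximal effect; % is set by controls: 0 for no effect and ±100 for the full control effect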
#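 Quantitative HTS format, 1536 wells, 200 cells/uL seeded. Compounds: 23 nL, 24 h, 37 °C. Detection: luciferase reagent, luminescence at 12 min RT; decreased signal taken as cytotoxic.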
# TRHR enhancer-1: allosteric enhancers of human TRH receptor. P34981. TRHR cells, fluo-8 calcium fluorescence, EC20 TRH enhancement. enhancement, % at 2 µM. 0.66% of 360,000 active. AID 493056; in the data active = enhancement above about 30%; note: 0% is about no effect
#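 Enhancer read-out: after compound pinning and an initial kinetic agonist-mode read, an EC20 of TRH (10 nM final) was injected and fluo-8 calcium signal (Ex 480/Em 530) followed at 1 s/cycle for 100 cycles in TRHR-expressing cells.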
# TRPML1 inh: human mucolipin-1 channel inhibition. Q9GZU1. TRPML1-inducible cells, Ca2+ dye fluorescence, FDSS; stronger effect = lower value; inhibition of EC80 agonist-evoked calcium signal. 0.02% of 390,000 active. AID 624415. activity change, negative = inhibition, % (test concentration not listed); in the data active = activity change below about -50%; inconclusive = between about -30% and that limit;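 note: stimulus is agonist 54-4 at its EC80 concentration; % is set by controls: 0 for no effect and ±100 for the full control effect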
#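 Tet-induced TRPML1-DL cells loaded with Ca8 no-wash calcium dye were read kinetically on FDSS. Compound addition was followed by EC80 agonist 54-4 (4 uM final); inhibition was read over 110 s.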
# TRHR enhancer-2: human TRH receptor allosteric enhancement confirmation; activity change, negative = inhibition, % at 46.1 µM; shares compounds with TRHR enhancer-1; TRH receptor cell assay, enhancer confirmation qHTS; 970 tested, under 10 active; AID 493076;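 note: compound effect scored on response to added TRH at EC20 of 10 nM; 0% is about no effect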
# TRHR agonist-2: human TRH receptor agonism confirmation | shares compounds with TRHR enhancer-1 | TRHR-expressing cells, agonist activation read-out | Potency, µM (titrated, usually from 46.1 µM), without a hit: top-dose activation, hits mostly activators | 8% of 970 active | AID 493078; note: potency is the fitted concentration of half-maximal effect; 0% is about no effect; nearly all actives have a fitted effect of over 75% in size
# An asterisk follows results filed as active; i = inactive; ? = inconclusive; . = not tested or not shown; [ ] = another dose, or the depositor's remark. Shown are actives, neighbours in structure and some others; about 0.93% of the full set was active somewhere. Unless noted, calls come from the whole dose curve; as a rule, active = well fitted curve in the direction sought with a large enough effect; inconclusive = small, poorly fitted or top-dose-only effect, or another doubt; inactive = no such curve, though single readings can be large; an effect the other way counts as inactive or inconclusive.
SMILES,TRPML1 ag,TRHR agonist-1,PTHR1 ag,GLP1R cytotox,TRHR enhancer-1,TRPML1 inh,TRHR enhancer-2,TRHR agonist-2
CC(C)CNP(=S)(c1ccccc1)C(C)(C)C (centres undefined),.,0,i,-4%,43*,.,-11,1%
COc1cc(/C=C2\SC(=S)N(Nc3ncc(C(F)(F)F)cc3Cl)C2=O)ccc1O,1,47*,-30%,?,26,0,1,?
NNC(=O)c1ccc(O)cc1,0,0,i,0%,47*,-13,12,-1%
C/C(=N\N1CCN(C)CC1)c1c(O)n(Cc2ccccc2)c(=O)[nH]c1=O,1,-1,i,-1%,0,53,.,.
O=c1c2ccccc2nc(-c2ccccc2)n1-c1ccc(O)cc1,1,0,-3%,-7%,46*,?,4,-1%
Cc1cc(N/N=C/c2ccc(O)c(C)c2O)nc(-c2ccccc2O)n1,7,-1,-35%,10µM*,-5,-3,.,.
O=C(NN1C(=O)/C(=C/c2ccc(O)c(O)c2)SC1=S)c1ccccc1,4,29,-16%,?,10,-15,?,?
COc1ccc2oc(=O)c(C(=O)NCCc3c(C)[nH]c4ccc(F)cc34)cc2c1,5,0,-37%,-12%,5,22,.,.
CCOC(=O)c1ccc(N2C(=O)c3n[nH]c(-c4cccs4)c3C2c2ccc(OC)cc2OC)cc1 (centres undefined),1,2,-54%,-1%,13,-4,.,.
O=c1[nH]c(=S)[nH]c(O)c1N=Nc1ccc2c(c1)OCCO2,1,2,-21%,?,-4,-6,.,.
Cc1ccc(C(C)C)c(OCc2nn(CC(=O)c3ccc(OC(F)F)cc3)c3[n+]2CCCCC3)c1,0,-1,i,?,-6,4,.,.
C=CCc1cc(OC)c2c(c1)OCO2,.,0,i,-11%,-3,.,.,.
CC(=O)Nc1c(Br)cc2c(c1Br)Cc1cc([N+](=O)[O-])ccc1-2,4,.,-10%,38%,.,40,.,.
Cc1ccccc1-n1c(O)c(/C=C/C=Nc2ccccc2)c(=O)[nH]c1=O,9,32*,-1%,-8%,-2,3,?,21µM*
Cc1cccc(C(=O)Nc2ccc(C(=O)OCc3cc(=O)n4nc(C5CC5)sc4n3)cc2)c1,0,1,-40%,-2%,7,-6,.,.
CCOC(=O)c1c(NC(=O)CSc2nc3ccc(OC)cc3[nH]2)sc2c1CC(C)(C)NC2(C)C,1,0,i,?,9,8,.,.
C=C(CN(C)C)C(=O)c1ccc(C)cc1C,4,.,-4%,10µM*,.,24,.,.
C[C@@H](C1CC[C@@]2(O)C3=CC(=O)[C@@H]4C[C@@H](O)[C@@H](O)C[C@]4(C)[C@H]3CC[C@]12C)[C@H](O)CCC(C)(C)O (some centres undefined),1,.,.,.,.,43,.,.
Cc1nn(Cc2ccccc2)c(Cl)c1C(=O)OCC(=O)NCC1CCCO1 (centres undefined),1,0,i,1%,0,-14,.,.
COc1cc(OC)cc(C(=O)Nc2ccc(Cl)cc2C(=O)c2ccccc2Cl)c1,0,0,i,-3%,4,-7,.,.
C=CCn1c(=O)/c(=C\c2ccccn2)s/c1=C(/C#N)C(=O)NCC1CCCO1 (centres undefined),0,46*,i,13%,-10,20,-1,?
COC(=O)C1=C(c2ccc(F)cc2OCc2ccccc2)C[C@@H]2CC[C@H]1N2C(=O)N1CCC(O)CC1,-1,0,-18%,12%,37*,-7,.,.
CN(C)c1ccc(CNC(=O)Cn2c(=O)oc3cc(S(=O)(=O)N4CCCCCC4)ccc32)cc1,0,0,-53%,11%,-1,-13,.,.
CC(OC(=O)c1c2c(nc3ccccc13)/C(=C\c1ccc3c(c1)OCO3)CCC2)C(=O)Nc1ccc(S(N)(=O)=O)cc1 (centres undefined),?,96*,i,145%,1,1,.,.
C=Cn1c(P(=S)(N2CCOCC2)N2CCOCC2)cc2c1CCCC2,68*,0,-13%,-14%,-3,-4,.,.
SMILES,TRPML1 ag,TRHR agonist-1,PTHR1 ag,GLP1R cytotox,TRHR enhancer-1,TRPML1 inh,TRHR enhancer-2,TRHR agonist-2
Cn1c(O)c(/C=C/C=Nc2ccccc2)c(=O)n(C)c1=S,28,45*,i,?,17,10,-11,30%
Cc1ccc(/C=C/C(=O)c2ccccc(=O)c2O)c(C)c1,-1,0,-28%,?,2,-12,.,.
CCCCOc1ccc(CNC(=O)c2cc3n(n2)CCCN(Cc2ccc(C)cc2)C3=O)cc1,3,1,-32%,0%,0,2,.,.
Nc1ncc(P(=S)(N2CCOCC2)N2CCOCC2)s1,0,1,-11%,-10%,-4,1,.,.
NC(=S)NN=C(c1ccc(Br)cc1)C1CC1,0,.,-22%,2.5µM*,.,36,.,.
COc1cc(C2C(C#N)=C(N)Oc3cc(N(C)C)ccc32)cc2c1OCO2 (centres undefined),1,45*,?,100%,2,-13,3,?
Cn1c(SSc2ccc(-c3cccnc3)n2C)ccc1-c1cccnc1,0,.,-1%,?,.,30,.,.
Fc1ccccc1N1CCN(Cc2c(F)cccc2F)CC1,2,-1,-10%[57.5 µM],-5%,37*,-8,.,.
CN1CCN(c2ccc(N)cc2)CC1,-1,0,i,-22%,89*,8,2,0%
CC(C(=O)c1ccc2ccccc2c1)N1CCCCC1 (centres undefined),0,0,-19%,1%,0,17,.,.
O=C(c1cc(F)ccc1F)C1CCCN(Cc2cc(Cl)ccc2O)C1 (centres undefined),3,0,-23%,-6%,34*,11,.,.
O=c1c(C=NCc2cccs2)c(O)n(C2CCCCC2)c(=O)n1C1CCCCC1,2,0,i,13%,0,21,.,.
CN(CCC#N)C(=O)COC(=O)c1c2c(nc3ccccc13)/C(=C\c1ccco1)CC2,7,.,-9%,341%,.,-1,.,.
C[n+]1c(-c2ccccc2)c2cc(N)ccc2c2ccc(N)cc21,0,5,-3%,?,-6,10,.,.
O=[N+]([O-])c1ccc(Sc2nc3ccccc3o2)c([N+](=O)[O-])c1,-1,-1,-27%,?,30*,2,.,.

# Screens: PubChem BioAssay, National Center for Advancing Translational Sciences (NCATS)
